Data from PubChem BioAssay AID1259374 (The Scripps Research Institute Molecular Screening Center, 2018).
In all, about 650,000 compounds went through this assay and about 5,900 (0.91%) were called active. No stated cut-off is given here; in the data, active means inhibition above about 50%; inactive means the rest. The sample as a whole holds a higher share of actives than the screen did.

Molecular target: Microphthalmia-associated transcription factor (Homo sapiens) (UniProt O75030)
Experiment: MITF inhibitors, primary screen, biochemical, AlphaScreen, human (AID 1259374);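 further: 0% = vehicle wells with protein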
Conditions: AlphaScreen MITF homodimerization, bead proximity signal; at 2.6 µM; hits give high values

Sequence of Microphthalmia-associated transcription factor (Homo sapiens) (O75030 whole entry, looked up): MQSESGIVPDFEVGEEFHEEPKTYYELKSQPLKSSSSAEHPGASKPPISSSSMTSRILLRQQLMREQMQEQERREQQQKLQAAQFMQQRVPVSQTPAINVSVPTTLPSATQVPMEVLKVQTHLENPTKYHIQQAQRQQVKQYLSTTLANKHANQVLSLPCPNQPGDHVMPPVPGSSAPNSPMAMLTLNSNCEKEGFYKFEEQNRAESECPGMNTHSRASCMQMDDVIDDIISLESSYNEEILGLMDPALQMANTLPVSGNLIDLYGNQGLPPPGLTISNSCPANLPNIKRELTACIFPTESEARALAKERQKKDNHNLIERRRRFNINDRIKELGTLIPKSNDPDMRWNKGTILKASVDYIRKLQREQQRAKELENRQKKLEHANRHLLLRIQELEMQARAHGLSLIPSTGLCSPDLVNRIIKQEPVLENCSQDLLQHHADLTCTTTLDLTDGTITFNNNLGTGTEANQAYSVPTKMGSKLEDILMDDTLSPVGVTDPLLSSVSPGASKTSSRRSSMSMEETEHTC

Row | SMILES | inhibition
1 | CN(c1ccccc1)C(C(=O)Nc1ccc2c(c1)OCCO2)c1ccccc1 (stereo not drawn) | 17.5% (inactive)
2 | COc1ccccc1N1CCN(S(=O)(=O)c2ccccc2[N+](=O)[O-])CC1 | -2.42% (inactive)
3 | COC(=O)c1ccccc1S(=O)(=O)C1CCN(Cc2cccnc2)CC1 | 13.1% (inactive)
4 | COCC(=O)Nc1ccc2nc(C)n(-c3ccc(F)cc3)c(=O)c2c1 | -0.07% (inactive)
5 | Cc1ccc(NC(=O)Cn2c(=O)[nH]n(-c3ccccc3)c2=O)cc1C | -10.5% (inactive)
6 | O=C(/C=C/c1ccc([N+](=O)[O-])cc1)NCCSC1CCCCC1 | 27.9% (inactive)
7 | c1ccc(CNc2cc(N3CCc4ccccc4C3)ncn2)cc1 | -8.87% (inactive)
8 | COc1ccc(CN[C@H]2C[C@H]3C(=O)N[C@@H](C(C)C)C(=O)N3C2)cc1 | 16% (inactive)
9 | COc1ccc(NC(=O)c2cc(S(=O)(=O)NCCc3ccccc3)ccc2F)cc1 | 9.24% (inactive)
10 | COc1ccc(C(=O)Oc2ccc3c(C(F)(F)F)cc(=O)oc3c2C)cc1OC | 6.47% (inactive)
11 | Cc1nc(NCCCN2CCOCC2)cc(-c2ccccn2)n1 | 12.2% (inactive)
12 | Cc1ccc(S(=O)(=O)N(CCC(=O)NCC2CCCO2)Cc2c(Cl)cccc2Cl)cc1 (stereo not drawn) | -0.49% (inactive)
13 | COCCn1c(SCC(=O)Nc2c(C)cc(C)cc2C)nc2c(c1=O)SCC2 | 1.88% (inactive)
14 | COc1ccc(OC(=O)c2cccc(C(=O)OC(C)C)n2)cc1 | 7.42% (inactive)
15 | Cc1ccc(SCC(=O)NCc2nc(-c3ccc(C)cc3)no2)cc1 | -3.11% (inactive)
16 | COc1cc(Br)cc(/C=N\NC(=O)c2ccc(C)nc2)c1O | 60.8% (active)
17 | Cc1ccn2cc(-c3ccc(NS(=O)(=O)c4ccc(I)cc4)cc3)nc2n1 | -8% (inactive)
18 | COc1ccccc1N(CN1CCCC1=O)C(=O)c1cc(C)cc(C)c1 | 3.77% (inactive)
19 | Fc1ccccc1OCCCCn1cncn1 | 20.2% (inactive)
20 | O=C1c2ccccc2C(O)N1Cc1ccccc1 (stereo not drawn) | 3.72% (inactive)
21 | O=c1c2ccccc2ncn1CCCCOc1ccccc1F | 52.4% (active)

Row | SMILES | inhibition
22 | O=C(c1ccc(-n2c(=S)[nH]c3ccccc3c2=O)cc1)N1CCN(C2CCCCC2)CC1 | 6.86% (inactive)
23 | COCCn1nnnc1C(c1cccnc1)N1CCN(c2ccccc2OC)CC1 (stereo not drawn) | -7.29% (inactive)
24 | O=C(c1ccccc1)N1CCN(CC(O)COc2cccc(Cl)c2)CC1 (stereo not drawn) | -18.1% (inactive)
25 | COc1cc(/C=C(/C#N)C(N)=S)c(Br)cc1O | 24.1% (inactive)
26 | O=C(Nc1cccc(NC(=O)c2ccc(S(=O)(=O)N3CCOCC3)cc2)c1)c1ccc(S(=O)(=O)N2CCOCC2)cc1 | -11.6% (inactive)
27 | O=C(c1cccc(Cl)c1)N1CCN(Cc2cccnc2)CC1 | 59.4% (active)
28 | COc1ccc(OCCn2ccnc2C)cc1 | 57.2% (active)
29 | COc1cccc(C(=O)N2CCN(C(=O)c3cccc(OC)c3)CC2)c1 | -5.18% (inactive)
30 | CCOC(=O)N1CCN(c2cc(NCCO)c3c4c(onc24)-c2ccccc2C3=O)CC1 | 15.8% (inactive)
31 | COc1cc([N+](=O)[O-])cc([N+](=O)[O-])c1NC(=O)N1CCOCC1 | 11.6% (inactive)
32 | Cc1cccnc1NC(=O)CSc1nnc(COc2ccc(C(C)C)cc2)n1C | 53.7% (active)
33 | NC(=O)N/N=C1\CCCCC1c1ccccc1 (stereo not drawn) | -1.85% (inactive)
34 | CCC(C(=O)N1CCN(C(=O)C(CC)c2ccccc2)CC1)c1ccccc1 (stereo not drawn) | 6.26% (inactive)
35 | CCCS(=O)(=O)N1CCN=C1SCc1cccc(Cl)c1 | 18.8% (inactive)
36 | CC1(C)CC(=O)C2=C(C1)Nc1ccccc1N(C(=O)Cc1ccccc1)C2c1ccc(-c2ccc([N+](=O)[O-])cc2)o1 (stereo not drawn) | 65.2% (active)
37 | O=C(NCCOc1ccccc1)c1cc(-c2ccccc2)nc2c(Cl)cccc12 | -8.8% (inactive)
38 | C=CCOc1ccc(/C=C2\SC(=S)NC2=O)cc1 | 12.6% (inactive)
39 | COc1ccc(CCN2CCC(c3nc(-c4ccc5c(c4)OCO5)no3)CC2)cc1OC | 7.81% (inactive)
40 | O=S(=O)(c1ccc(F)cc1)N1CCN(Cc2ccccc2F)CC1 | 3% (inactive)
41 | COc1ccc(CCNC(=S)NCCCn2ccnc2)cc1 | 8.73% (inactive)
42 | COc1ccc(OC)c(CN2CCC3(CCC(CNC(C)=O)O3)CC2)c1 (stereo not drawn) | -3.91% (inactive)

Row | SMILES | inhibition
43 | O=[N+]([O-])c1cnc(N2CCN(Cc3ccccc3)CC2)c([N+](=O)[O-])c1 | -6.34% (inactive)
44 | COc1ccc(CN2CCN(Cc3ccccc3OC)CC2)cc1Br | 77.2% (active)
45 | Cc1ccc(C(C)C)c(OCc2n[nH]c(=S)n2C)c1 | 2.35% (inactive)
46 | CCN(CCN(C)C)Cc1c(Cl)cccc1Cl | 56.6% (active)
47 | CCN(CCCNC(=O)CCCn1c(=S)[nH]c2cc3c(cc2c1=O)OCO3)c1cccc(C)c1 | 2.49% (inactive)
48 | Cc1c(C(=O)Nc2ccc(F)cc2)sc2ncnc(N3CCc4ccccc4C3)c12 | -2.5% (inactive)
49 | O=C(CN(Cc1ccccc1)S(=O)(=O)c1ccc(F)cc1)NCCc1ccccc1 | -7.64% (inactive)
50 | COc1cccc(NC(=O)C2CCN(S(=O)(=O)c3ccc4c(c3)oc(=O)n4C)CC2)c1 | -1.03% (inactive)
51 | COc1ccccc1NC(=O)N1CCC(CO)(Cc2ccccc2Cl)CC1 | -1.19% (inactive)
52 | COc1ccc(CNc2ccc3ncc(-c4cccc(O)c4)n3n2)cc1 | -19% (inactive)
53 | O=C(NNC(=O)c1cc([N+](=O)[O-])ccc1Cl)c1cccc(Cl)c1 | -0.55% (inactive)
54 | CCOC(=O)c1ccccc1NC(=O)C1CC(=O)N(c2ccc(Cl)c(Cl)c2)C1 (stereo not drawn) | -0.38% (inactive)
55 | COc1ccc(C(=O)N/N=C/c2ccc(O)c3ncccc23)cc1 | 100% (active)
56 | COc1ccc(Cn2nnc(C(=O)Nc3cccc(Cl)c3)c2N)cc1 | 61.4% (active)
57 | O=[N+]([O-])c1ccc(OCc2nnc(SCCN3CCOCC3)n2-c2ccccc2)cc1 | 53.2% (active)
58 | O=c1c2c(nc(SCc3ccccc3)n1-c1ccccc1)-c1ccccc1CC21CCCC1 | 7.99% (inactive)
59 | C#CC(C)(C)OC(=O)C1C2C=CC(C2)C1C(=O)O (stereo not drawn) | 21.6% (inactive)
60 | CN(C)c1cc(NCCN2CCC3(CC2)OCCO3)c2c3c(onc13)-c1ccccc1C2=O | 50.7% (active)
61 | O=C(CCCN1C(=O)/C(=C\c2ccco2)SC1=S)Nc1ccccc1C(=O)O | 9.5% (inactive)
62 | CC(=O)N1CCc2cc(Br)cc(S(=O)(=O)N3CCN(Cc4ccccc4)CC3)c21 | 13.2% (inactive)
63 | CCc1ccccc1NC(=O)c1cc2nc(-c3cccs3)cc(C(F)(F)F)n2n1 | 23.3% (inactive)
